Experimental data taken from PubChem BioAssay (NCATS).
Records with an inconclusive call do not appear. This is one part of the list. Active and inactive are the calls of the source. Unless noted, the call rests on the fitted dose curve; in most records, active means well fitted curve in the direction sought with a large enough effect; inconclusive means small, poorly fitted or top-dose-only effect, or another doubt; inactive means no such curve, though single readings can be large; an effect the other way counts as inactive or inconclusive.

Experiments:
[1] = biological target: Tumor susceptibility gene 101 protein (Homo sapiens) (UniProt Q99816); assay: qHTS Assay for Iinhibitors of HIV-1 Budding by Blocking the Interaction of PTAP/TSG101: Hit Validation (AID 651600); further: nearly all actives have a fitted effect of over 70% in size; further: potency means the concentration at half of the fitted maximal effect
Sequence of Tumor susceptibility gene 101 protein (Homo sapiens) (Q99816 whole entry, looked up): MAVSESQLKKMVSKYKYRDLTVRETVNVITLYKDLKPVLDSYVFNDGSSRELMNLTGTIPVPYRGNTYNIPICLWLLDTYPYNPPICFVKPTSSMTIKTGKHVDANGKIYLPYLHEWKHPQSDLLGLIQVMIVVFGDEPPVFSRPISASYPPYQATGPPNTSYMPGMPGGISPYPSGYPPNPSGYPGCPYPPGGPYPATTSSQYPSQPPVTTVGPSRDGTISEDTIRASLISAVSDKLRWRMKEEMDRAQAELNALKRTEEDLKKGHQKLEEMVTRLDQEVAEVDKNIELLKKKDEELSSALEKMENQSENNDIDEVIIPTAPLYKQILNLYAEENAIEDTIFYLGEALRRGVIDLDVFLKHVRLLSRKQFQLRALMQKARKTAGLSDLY
Method in brief: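 Measuring PTAP–Tsg101 interaction by FP: protein at 10 uM and fluorescent peptide at 50 nM (final), buffer 10 mM HEPES pH 7.5 with 0.15 M NaCl, 3 mM EDTA, 0.1 mM TCEP, 0.01% Tween 20; 20 min incubation, r.t.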

[2] = biological target: Rap guanine nucleotide exchange factor 3 (Homo sapiens) (UniProt O95398); assay: Confirmatory qHTS for antagonist of cAMP-regulated guanine nucleotide exchange factor 3 (EPAC1) (AID 1645880); settings: EPAC1 Rap1B-BODIPY-GDP exchange, fluorescence; activity, negative = inhibition: at 115 µM (top of the series); further: nearly all actives have a fitted effect of over 55% in size; further: potency means the concentration at half of the fitted maximal effect;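 on activity, negative = inhibition: plate controls were DMSO only for no effect and full effect of the ATA control for full effect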
Sequence of Rap guanine nucleotide exchange factor 3 (Homo sapiens) (O95398 whole entry, looked up): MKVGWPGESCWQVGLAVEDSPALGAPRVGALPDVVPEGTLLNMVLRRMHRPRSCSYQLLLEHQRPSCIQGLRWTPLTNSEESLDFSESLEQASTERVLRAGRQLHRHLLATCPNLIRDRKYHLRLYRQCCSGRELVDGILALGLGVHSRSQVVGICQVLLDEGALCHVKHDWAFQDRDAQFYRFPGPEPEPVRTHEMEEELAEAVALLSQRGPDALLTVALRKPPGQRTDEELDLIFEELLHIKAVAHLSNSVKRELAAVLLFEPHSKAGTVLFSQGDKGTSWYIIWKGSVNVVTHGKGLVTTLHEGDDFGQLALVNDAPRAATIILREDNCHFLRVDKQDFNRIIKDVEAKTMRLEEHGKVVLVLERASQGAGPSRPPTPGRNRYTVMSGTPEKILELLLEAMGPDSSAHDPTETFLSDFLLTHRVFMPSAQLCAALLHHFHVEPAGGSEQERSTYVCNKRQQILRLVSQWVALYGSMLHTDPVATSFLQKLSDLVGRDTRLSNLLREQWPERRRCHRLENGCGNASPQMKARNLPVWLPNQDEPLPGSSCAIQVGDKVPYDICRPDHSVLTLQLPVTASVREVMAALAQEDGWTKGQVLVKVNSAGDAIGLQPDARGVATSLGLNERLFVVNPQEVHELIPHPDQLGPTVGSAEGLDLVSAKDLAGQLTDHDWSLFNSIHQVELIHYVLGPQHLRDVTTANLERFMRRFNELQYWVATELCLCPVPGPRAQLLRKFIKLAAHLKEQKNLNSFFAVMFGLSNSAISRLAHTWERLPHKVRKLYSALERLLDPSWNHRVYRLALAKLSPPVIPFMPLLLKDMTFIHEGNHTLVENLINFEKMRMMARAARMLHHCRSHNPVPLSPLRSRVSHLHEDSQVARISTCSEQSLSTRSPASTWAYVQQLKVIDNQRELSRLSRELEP
Method in brief: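 Nucleotide exchange uses 100 nM EPAC1, 250 nM RAP1B-BODIPY-GDP and 50 uM GDP, with compounds in a concentration-titration series. After 5 min at room temperature, fluorescence (480 nm ex/540 nm em) is read every 5 min for 30 min. Data are normalized to control ATA and DMSO.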

[3] = biological target: Rap guanine nucleotide exchange factor 3 (Homo sapiens) (UniProt O95398); assay: Confirmatory qHTS for agonist of cAMP-regulated guanine nucleotide exchange factor 3 (EPAC1) (AID 1645881); further: nearly all actives have a fitted effect of over 75% in size; further: potency means the concentration at half of the fitted maximal effect;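 on activation: EPAC1 catalysed release of BODIPY-GDP from Rap1B seen as fluorescence loss; 100% = effect of cAMP agonist control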
[4] = biological target: Rap guanine nucleotide exchange factor 4 (Homo sapiens) (UniProt Q8WZA2); assay: Confirmatory qHTS for agonist of cAMP-regulated guanine nucleotide exchange factor 4 (EPAC2) (AID 1645884);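 further: nucleotide exchange releases bodipy-GDP from Rap1 and this lowers its fluorescence; nearly all actives have a fitted effect of over 65% in size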; further: potency means the concentration at half of the fitted maximal effect
Sequence of Rap guanine nucleotide exchange factor 4 (Homo sapiens) (Q8WZA2 whole entry, looked up): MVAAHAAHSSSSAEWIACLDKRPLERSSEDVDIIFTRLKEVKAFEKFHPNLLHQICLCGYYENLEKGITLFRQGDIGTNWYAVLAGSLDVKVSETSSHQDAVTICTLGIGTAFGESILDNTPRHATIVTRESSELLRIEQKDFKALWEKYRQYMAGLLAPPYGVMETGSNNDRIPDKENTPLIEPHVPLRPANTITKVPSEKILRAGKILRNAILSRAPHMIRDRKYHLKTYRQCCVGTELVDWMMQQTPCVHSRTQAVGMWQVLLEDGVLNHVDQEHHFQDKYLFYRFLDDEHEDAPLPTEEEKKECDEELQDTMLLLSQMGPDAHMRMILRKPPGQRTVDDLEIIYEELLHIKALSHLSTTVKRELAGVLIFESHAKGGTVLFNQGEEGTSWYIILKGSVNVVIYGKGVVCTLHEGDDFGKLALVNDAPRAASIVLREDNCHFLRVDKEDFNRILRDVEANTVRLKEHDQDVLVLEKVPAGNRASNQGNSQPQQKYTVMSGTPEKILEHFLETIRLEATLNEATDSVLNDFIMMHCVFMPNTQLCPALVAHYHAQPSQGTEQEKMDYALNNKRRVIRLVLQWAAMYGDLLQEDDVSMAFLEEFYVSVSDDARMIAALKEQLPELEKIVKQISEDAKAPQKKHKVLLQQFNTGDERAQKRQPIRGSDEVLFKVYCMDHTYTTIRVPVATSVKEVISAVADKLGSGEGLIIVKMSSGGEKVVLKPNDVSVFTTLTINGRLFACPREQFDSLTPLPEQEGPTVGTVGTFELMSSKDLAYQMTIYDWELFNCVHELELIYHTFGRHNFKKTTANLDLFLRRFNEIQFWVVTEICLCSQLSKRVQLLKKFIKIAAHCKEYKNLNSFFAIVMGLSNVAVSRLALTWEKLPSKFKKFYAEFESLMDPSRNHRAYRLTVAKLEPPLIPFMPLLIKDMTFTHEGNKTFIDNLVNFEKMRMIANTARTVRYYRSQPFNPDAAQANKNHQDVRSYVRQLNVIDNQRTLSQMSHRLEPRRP

[5] = biological target: Rap guanine nucleotide exchange factor 4 (Homo sapiens) (UniProt Q8WZA2); assay: Confirmatory qHTS for antagonist of cAMP-regulated guanine nucleotide exchange factor 4 (EPAC2) (AID 1645885); further: nearly all actives have a fitted effect of over 25% in size; further: potency means the concentration at half of the fitted maximal effect
[6] = biological target: Rap guanine nucleotide exchange factor 3 (Homo sapiens) (UniProt O95398); assay: Counterscreen qHTS for antagonist of cAMP-regulated guanine nucleotide exchange factor 3 (EPAC1) (AID 1645888);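 further: fluorescence loss as bound BODIPY-GDP is released from Rap1B; % of control where 0% means no effect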
Method in brief: (§1)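 Measured: fluorescence of BODIPY-GDP bound to Rap1B, which falls as exchange proceeds. Conditions include 50 uM competing GDP, 5 and 30 min reads, and a later cAMP challenge for antagonist detection.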

[7] = AP1 Signaling Pathway (AID 357; active means well fitted curve in either direction with a large enough effect, not every such curve was filed as active; further: on the % scale 0 is the no-effect control and ±100 the full control effect); settings: ME-180 AP-1-bla reporter, EGF-induced, beta-lactamase ratio, 5 h; at 7.69 µM (top of the series) unless noted
Method in brief: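 AP-1-bla ME-180 cells with beta-lactamase reporter under AP-1 response element, stimulated with EC50 EGF; compounds titrated, 5 hours at 37 degrees Celsius. CCF4 read at 460/530 nm ratio; positive and negative modulators judged by AC50.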

[8] = NFAT Signaling Pathway (AID 444; active means well fitted curve in either direction with a large enough effect, not every such curve was filed as active;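 further: carbachol stimulus at about its EC50 of 1 µM final; on the % scale 0 is the no-effect control and ±100 the full control effect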); settings: Jurkat NFAT-bla M1, carbachol, beta-lactamase ratio, 5 h; at 7.69 µM (top of the series) unless noted
Method in brief: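 Jurkat cells carrying an NFAT-driven β-lactamase reporter and co-transfected muscarinic M1 receptor were treated with compound plus carbachol (1 uM final, an EC50 level) for 5 h at 37 °C. CCF4 loading followed for 1 h at RT; 460/530 nm ratio gave %activity.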

[9] = Stat Signaling Pathway (AID 446; active means well fitted curve in either direction with a large enough effect, not every such curve was filed as active;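 further: ME-180 cervical cancer cells given 40 pM IL-6 alongside compound; SIE-controlled beta-lactamase reporter measured as 460/530 nm FRET emission ratio; on the % scale 0 is the no-effect control and ±100 the full control effect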)
Method in brief: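 ME-180 cells carrying a SIE-driven beta-lactamase reporter are stimulated with 40 pM IL-6 for 5 h at 37C in the presence of compound. The 460/530 nm FRET substrate ratio is read after 2.5 h at RT. Data are normalised to 300 pM IL-6 and to 125 nM JAK inhibitor controls.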

[10] = biological target: Glucocorticoid receptor (Homo sapiens) (UniProt P04150); assay: GR-GFP Redistribution (AID 450;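 active means compounds whose dose series gives a full or clear partial fitted curve of increased nuclear translocation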; further: potency means the concentration at half of the fitted maximal effect); settings: U2OS GR-GFP nuclear translocation, laser cytometry, 2 h
Sequence of Glucocorticoid receptor (Homo sapiens) (P04150 whole entry, looked up, the tested form may be a part): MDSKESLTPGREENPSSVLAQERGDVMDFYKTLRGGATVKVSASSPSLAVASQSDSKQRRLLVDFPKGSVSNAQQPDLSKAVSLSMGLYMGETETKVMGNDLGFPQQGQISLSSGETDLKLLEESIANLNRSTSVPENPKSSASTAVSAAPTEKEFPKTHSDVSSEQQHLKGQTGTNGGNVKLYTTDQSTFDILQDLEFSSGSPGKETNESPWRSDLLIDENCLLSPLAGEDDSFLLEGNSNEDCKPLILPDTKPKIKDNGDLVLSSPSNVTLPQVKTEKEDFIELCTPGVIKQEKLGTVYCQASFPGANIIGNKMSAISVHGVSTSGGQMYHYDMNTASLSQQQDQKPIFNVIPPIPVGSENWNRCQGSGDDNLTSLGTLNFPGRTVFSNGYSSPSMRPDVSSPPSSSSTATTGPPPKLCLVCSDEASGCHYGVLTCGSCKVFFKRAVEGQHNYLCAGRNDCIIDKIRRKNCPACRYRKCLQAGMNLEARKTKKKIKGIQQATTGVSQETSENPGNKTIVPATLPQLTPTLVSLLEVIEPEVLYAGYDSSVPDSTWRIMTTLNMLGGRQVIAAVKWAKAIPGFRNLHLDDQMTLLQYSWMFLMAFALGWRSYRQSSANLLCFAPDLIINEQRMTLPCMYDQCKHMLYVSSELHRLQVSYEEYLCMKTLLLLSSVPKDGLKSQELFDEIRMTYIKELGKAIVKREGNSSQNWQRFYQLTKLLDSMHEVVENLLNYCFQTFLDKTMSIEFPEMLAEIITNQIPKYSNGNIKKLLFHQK

[11] = biological target: Rap guanine nucleotide exchange factor 3 (Homo sapiens) (UniProt O95398); assay: Counterscreen qHTS for agonist of cAMP-regulated guanine nucleotide exchange factor 3 (EPAC1) (AID 1645889); further: % of control where 0% means no effect; nearly all actives have a fitted effect of over 40% in size
Method in brief: as §1

[12] = biological target: DNA polymerase iota (Homo sapiens) (UniProt Q9UNA4); assay: qHTS for Inhibitors of Polymerase Iota: Confirmatory Assay for Cherry-picked Compounds (AID 720496); settings: Pol iota primer extension, TAMRA/BHQ fluorescence; further: potency means the concentration at half of the fitted maximal effect
Method in brief: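 Human Pol iota (10 nM) was preincubated 15 min at room temperature with compound, then started with 50 nM TAMRA/BHQ-2 quenched primer-template substrate. Fluorescence (ex 525/em 598 nm) was read at 0 and 10 min.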

[13] = biological target: Lysosomal acid glucosylceramidase (Homo sapiens) (UniProt P04062); assay: Glucocerebrosidase-p2 (AID 348; in the data active means potency below about 10 µM; further: potency means the concentration at half of the fitted maximal effect); settings: purified GBA, blue fluorogenic substrate, 40 min
Method in brief: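 Compounds titrated from 0.6 nM upwards against 0.2 nM enzyme in pH 5.9 citric acid/KH2PO4, taurocholate, tween-20; blue fluorogenic substrate 80 uM, 40 min room temperature, stopped and read Ex 365/Em 440 for AC50.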

[14] = biological target: Cytochrome P450 1A2 (Homo sapiens) (UniProt P05177); assay: p450-cyp1a2 (AID 410; calls by dose curve; further: potency means the concentration at half of the fitted maximal effect)
Method in brief: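 20nM CYP1A2 with 100uM Luciferin-ME (at Km) in 100mM KPO4; compound preincubated 10 min, NADPH regeneration added, 60 min at room temperature. Luciferin quantified by luminescence after detection reagent; normalized to 57 uM furafylline.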

[15] = biological target: Glucocorticoid receptor (Homo sapiens) (UniProt P04150); assay: GR-EFC Redistribution (AID 451; calls by dose curve; further: potency means the concentration at half of the fitted maximal effect); settings: CHO-K1 GR-EFC translocation, beta-gal luminescence, 2 h
Method in brief: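 CHO-K1 cells stably expressing nuclear-localized β-gal enzyme acceptor and GR fused C-terminally to the enzyme donor fragment; ligand-driven nuclear translocation restores β-gal by complementation. Compounds titrated up to 46 uM final, 2 h at 37 °C; luminescence read.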

[16] = biological target: Mitogen-activated protein kinase 10 (Mus musculus) (UniProt Q61831); assay: JNK3 AlphaScreen Assay (AID 530; active means well fitted curve in either direction with a large enough effect, not every such curve was filed as active;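 further: kinase came from lysate of stimulated human HepG2 cells; signal reports phosphorylation of biotinylated GST-cJun 1-79 at Ser73 with 10 µM ATP; on the % scale 0 is the no-effect control and ±100 the full control effect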)
Method in brief: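 Inhibitors reduce antibody binding to phosphorylated biotin-cJun, lowering AlphaScreen luminescence. Lysates from HepG2 cells pre-activated by IL-1beta plus TNF-alpha supplied JNK3; compounds were titrated.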

[17] = biological target: Cytochrome P450 2D6 (Homo sapiens) (UniProt P10635); assay: qHTS Assay for Inhibitors and Substrates of Cytochrome P450 2D6 (AID 891); further: potency means the concentration at half of the fitted maximal effect; nearly all actives have a fitted effect of over 60% in size
Method in brief: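 Human CYP2D6 (5 nM) with 30 uM Luciferin-ME EGE (at Km) in 100 mM KPO4, compound preincubated 10 min, then NADPH regeneration system for 60 min at room temperature. Luciferin read by luminescence; normalized to 1.43 uM quinidine.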

[18] = biological target: Cytochrome P450 2C19 (Homo sapiens) (UniProt P33261); assay: qHTS Assay for Inhibitors and Substrates of Cytochrome P450 2C19 (AID 899); further: potency means the concentration at half of the fitted maximal effect; nearly all actives have a fitted effect of over 60% in size
Method in brief: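 NADPH-dependent conversion of Luciferin-H EGE (10uM, at KM) by 5nM enzyme in 50mM KPO4, 60 min at 37C following 10 min compound preincubation. Stopped with luciferin detection buffer; luminescence read after 20 min.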

[19] = qHTS Assay for Identification of Small Molecule Agonists for Hypoxia Response Element Signaling Pathway (AID 914; active means well fitted activation curve with a large enough effect in the signal ratio, with a control signal flat, not every such curve was filed as active; the % refers to the signal ratio; further: % of control where 0% means no effect); settings: ME-180 (cervical carcinoma) HRE-bla reporter, beta-lactamase ratio, CoCl2, 17 h; activation: hits give high values
Method in brief: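 HRE-bla ME-180 assay for agonist-like enhancement of an EC50 CoCl2 stimulus: 17 h at 37 degrees Celsius, CCF4 for 2.5 h, ratiometric 460/530 nm signal converted to %Activity and fitted to AC50.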

[20] = biological target: ATPase family AAA domain-containing protein 5 (Homo sapiens) (UniProt Q96QE3); assay: HTS assay for small molecules that inhibit ELG1-dependent DNA repair in human embryonic kidney (HEK293T) cells expressing luciferase-tagged ELG1: Hit Confirmation (AID 624248); settings: HEK293T ELG1-luciferase levels, luminescence; cells co-treated with 5-fluorouridine; further: potency means the concentration at half of the fitted maximal effect; nearly all actives have a fitted effect of over 55% in size
Sequence of ATPase family AAA domain-containing protein 5 (Homo sapiens) (Q96QE3 whole entry, looked up, the tested form may be a part): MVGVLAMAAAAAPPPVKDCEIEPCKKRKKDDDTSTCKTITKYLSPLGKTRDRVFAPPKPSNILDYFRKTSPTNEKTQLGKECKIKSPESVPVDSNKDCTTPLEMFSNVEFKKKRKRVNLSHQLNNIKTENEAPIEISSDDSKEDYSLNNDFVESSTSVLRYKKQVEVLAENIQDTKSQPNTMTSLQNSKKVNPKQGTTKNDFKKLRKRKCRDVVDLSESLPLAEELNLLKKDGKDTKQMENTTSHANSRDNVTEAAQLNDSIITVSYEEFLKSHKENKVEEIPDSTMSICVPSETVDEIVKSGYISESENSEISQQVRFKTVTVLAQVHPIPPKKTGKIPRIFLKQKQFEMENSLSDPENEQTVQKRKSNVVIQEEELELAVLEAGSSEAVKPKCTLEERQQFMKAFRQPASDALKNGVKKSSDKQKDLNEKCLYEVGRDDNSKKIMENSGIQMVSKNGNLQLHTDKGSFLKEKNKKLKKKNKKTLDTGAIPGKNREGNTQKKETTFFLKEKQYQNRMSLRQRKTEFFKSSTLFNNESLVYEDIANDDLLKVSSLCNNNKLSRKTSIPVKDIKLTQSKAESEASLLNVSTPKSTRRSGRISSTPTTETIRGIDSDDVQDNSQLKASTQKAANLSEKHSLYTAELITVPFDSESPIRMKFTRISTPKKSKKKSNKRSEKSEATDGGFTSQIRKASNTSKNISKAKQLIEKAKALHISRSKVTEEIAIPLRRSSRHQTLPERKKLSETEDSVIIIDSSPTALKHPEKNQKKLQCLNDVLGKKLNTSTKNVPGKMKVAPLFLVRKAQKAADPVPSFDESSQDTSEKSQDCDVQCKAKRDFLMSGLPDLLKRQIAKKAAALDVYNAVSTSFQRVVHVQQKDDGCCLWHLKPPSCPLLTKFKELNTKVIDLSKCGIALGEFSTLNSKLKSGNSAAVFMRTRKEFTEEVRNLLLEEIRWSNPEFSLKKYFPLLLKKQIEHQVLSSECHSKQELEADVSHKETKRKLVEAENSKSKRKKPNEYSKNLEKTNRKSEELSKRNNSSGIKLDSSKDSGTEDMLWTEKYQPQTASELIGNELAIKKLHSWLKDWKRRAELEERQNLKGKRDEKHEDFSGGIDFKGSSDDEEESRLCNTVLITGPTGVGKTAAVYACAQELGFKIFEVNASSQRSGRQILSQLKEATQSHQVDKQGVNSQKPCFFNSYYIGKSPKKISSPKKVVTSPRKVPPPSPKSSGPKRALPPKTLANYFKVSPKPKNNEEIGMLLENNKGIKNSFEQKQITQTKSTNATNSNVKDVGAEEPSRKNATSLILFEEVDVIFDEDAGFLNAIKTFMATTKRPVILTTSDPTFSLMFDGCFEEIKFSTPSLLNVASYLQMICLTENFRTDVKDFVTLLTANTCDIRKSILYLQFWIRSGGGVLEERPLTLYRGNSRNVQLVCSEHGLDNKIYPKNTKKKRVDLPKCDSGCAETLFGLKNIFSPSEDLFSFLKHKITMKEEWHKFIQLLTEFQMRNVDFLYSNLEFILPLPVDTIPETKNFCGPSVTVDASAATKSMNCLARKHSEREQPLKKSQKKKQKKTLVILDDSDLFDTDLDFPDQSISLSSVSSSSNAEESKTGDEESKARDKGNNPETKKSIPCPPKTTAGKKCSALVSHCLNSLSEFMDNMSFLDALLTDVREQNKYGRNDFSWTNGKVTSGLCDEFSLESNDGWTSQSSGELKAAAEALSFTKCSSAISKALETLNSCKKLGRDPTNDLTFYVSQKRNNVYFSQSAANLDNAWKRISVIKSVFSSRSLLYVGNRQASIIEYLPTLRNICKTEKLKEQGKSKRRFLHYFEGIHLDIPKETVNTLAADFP
Method in brief: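 Cells (2,000/well) received 5-Fluorouridine plus pin-transferred compound or DMSO and were incubated 16 hr at 37 °C, 5% CO2. Luciferase activity was read by ONE-Glo luminescence after 30 min at room temperature; inhibitors suppress the signal.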

[21] = biological target: ATPase family AAA domain-containing protein 5 (Homo sapiens) (UniProt Q96QE3); assay: qHTS screen for small molecules that inhibit ELG1-dependent DNA repair in human embryonic kidney (HEK293T) cells expressing luciferase-tagged ELG1: Hit Confirmation using MMS Stimulated ELG1 (AID 624249); further: potency means the concentration at half of the fitted maximal effect; nearly all actives have a fitted effect of over 60% in size
Method in brief: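 Seed HEK293T ELG1-luc cells (2,000/well). Add compounds at ~5 h, then MMS to 10 µM final. Incubate 16 h. Measure luciferase using Amplight.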

[22] = qHTS screen for small molecules that inhibit ELG1-dependent DNA repair: Hit Confirmation with MMS Viability (AID 624251);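 further: viability read 16 h after compound addition; on the % scale 0 is the no-effect control and ±100 the full control effect; nearly all actives have a fitted effect of over 60% in size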
Method in brief: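 Reporter HEK293T cells (ELG1-luc) receive compounds about 5 hours after plating, alongside 10 µM MMS, and are scored for viability by CellTiter-Glo following 16 hours of treatment.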

CN(C)c1ccc(/C=C(\C#N)C(=O)Nc2nc3c(s2)CCN(Cc2ccccc2)C3)cc1
active: Potency [3] 100 µM | Potency [4] 100 µM
inactive: Potency [1] | Potency [2] | Potency [5] | Potency [6]

COCCn1c(N)c(C(=O)NCC2CCCO2)c2nc3ccccc3nc21 (stereo unspecified)
inactive: activity change, negative = inhibition [7] -8.13% [at 17.2 µM] | activity change, negative = inhibition [8] 8.7% [at 17.2 µM] | outcome [9] | Potency [10] > 20.6 µM | Potency [2] | Potency [3] | Potency [4] | Potency [5] | Potency [6]

O=[N+]([O-])c1ccc(Sc2cccc[n+]2[O-])c2nonc12
active: Potency [1] 18.3 µM | Potency [2] 31.6 µM
inactive: Potency [3] | activation [4] 3.05% [at 17.1 µM, percent relative to cAMP agonist control] | Potency [5] | activity change, negative = inhibition [6] -8.92% [at 30.8 µM] | activation [11] 9.42% [at 30.8 µM]

COC(=O)c1ccc(COc2ccc(/C=C/C(=O)c3ccc(OC)c(CSCC(=O)O)c3)cc2OC)cc1
active: Potency [12] 75.2 µM | Potency [2] 37.9 µM
inactive: Potency [3] | Potency [4] | Potency [5] | Potency [6] | Potency [11]

COc1ccc2nc3ccccc3nc2c1NC(=O)c1ccc(Cl)cc1Cl
active: Potency [3] 100 µM | Potency [4] 100 µM
inactive: Potency [1] | Potency [2] | Potency [5] | Potency [6]

CC(C)=CCC1=C(OCC(=O)O)C(=O)c2ccccc2C1=O
inactive: Potency [13] > 11.4 µM | activity change, negative = inhibition [7] 18.8% | outcome [9] | Potency [15] > 9.22 µM | activity change, negative = inhibition [16] 15.2% [at 11.4 µM] | Potency [3] | Potency [4] | Potency [5] | Potency [6]
active: Potency [14] 0.501 µM | Potency [17] 3.16 µM | Potency [18] 1.26 µM | Potency [2] 84.9 µM

CC(NC(=O)Nc1ccc(O)cc1)(C(F)(F)F)C(F)(F)F
inactive: activity change, negative = inhibition [7] 5.47% [at 17.2 µM] | activity change, negative = inhibition [8] 11.8% [at 17.2 µM] | outcome [9] | Potency [10] > 20.6 µM | activation [19] 8.6% | Potency [2] | Potency [3] | activation [4] -12.7% [at 17.1 µM, percent relative to cAMP agonist control] | Potency [5] | activity change, negative = inhibition [6] -9.73% [at 30.8 µM] | activation [11] 3.78% [at 30.8 µM]

COc1ccc(-c2cc(C(=O)N(C)CC(=O)Nc3ccccc3Cl)c3ccccc3n2)cc1OC
inactive: outcome [22] | Potency [2] | Potency [3] | activation [4] 3.75% [at 17.1 µM, percent relative to cAMP agonist control] | Potency [5] | activity change, negative = inhibition [6] -9.19% [at 30.8 µM]
active: Potency [20] 4.99 µM | Potency [21] 12.5 µM

COc1ccc(S(=O)(=O)/N=C2\C=C(NS(=O)(=O)c3ccccc3)C(=O)c3ccccc32)cc1
inactive: Potency [6] | Potency [11]
active: Potency [12] 67 µM | Potency [2] 8.49 µM | Potency [3] 50.1 µM | Potency [4] 100 µM | Potency [5] 10.7 µM

N#CC(C(=O)OC1CCCCC1)c1nc2ccccc2nc1N1CCOCC1 (stereo unspecified)
inactive: Potency [2] | Potency [3] | activation [4] -10.2% [at 17.1 µM, percent relative to cAMP agonist control] | Potency [5] | activity change, negative = inhibition [6] -21.8% [at 30.8 µM] | activation [11] -0.592% [at 30.8 µM]
active: Potency [1] 10.3 µM
